Screens as filed in PubChem.
MITF inh: human MITF inhibition, primary screen; AlphaScreen MITF homodimerization, bead proximity signal; inhibition, % at 2.6 µM; 0.91% of 650,000 active; in the data active = inhibition above about 50%;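 note: 0% = vehicle wells with protein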
Target sequence (O75030 whole entry, looked up): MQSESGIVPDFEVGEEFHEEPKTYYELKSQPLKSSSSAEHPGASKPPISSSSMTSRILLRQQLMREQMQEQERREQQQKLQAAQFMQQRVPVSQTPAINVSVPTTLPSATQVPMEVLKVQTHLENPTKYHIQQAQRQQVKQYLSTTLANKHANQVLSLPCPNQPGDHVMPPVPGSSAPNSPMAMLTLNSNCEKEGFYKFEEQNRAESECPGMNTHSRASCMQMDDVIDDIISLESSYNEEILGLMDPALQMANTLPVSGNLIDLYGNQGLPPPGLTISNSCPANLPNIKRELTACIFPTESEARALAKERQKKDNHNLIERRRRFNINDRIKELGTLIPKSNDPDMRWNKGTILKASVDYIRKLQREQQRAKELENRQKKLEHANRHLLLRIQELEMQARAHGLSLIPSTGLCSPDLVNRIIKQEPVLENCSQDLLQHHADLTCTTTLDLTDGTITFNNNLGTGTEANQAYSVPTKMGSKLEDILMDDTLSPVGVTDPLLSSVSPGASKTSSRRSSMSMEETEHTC
TEAD-YAP block: TEAD-YAP interaction inhibition; HEK-TIYL cells, TEAD-Gal4/YAP UAS-luciferase luminescence; inhibition, % at 9.12 µM; 1.4% of 640,000 active; in the data active = inhibition above about 32%;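 note: 0% = median of test compound wells and 100% = reference inhibitor wells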
GPR151 activ: human GPR151 activation; Q8TDV0; PathHunter beta-arrestin GPR151 cells, luminescence; activation, % at 11.2 µM; 1% of 650,000 active; in the data active = activation above about 4.9%;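 note: 0% = median of compound wells and 100% = cells with positive control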
FBW7 activator: human FBW7 E3 ligase activation, primary screen. normalized activity (activation), % at 26.1 µM. 0.13% of 650,000 active. AID 1259310. AlphaScreen FBW7–phospho-cyclin E peptide binding, activator screen. Q969H0; in the data active = normalized activity above about 1.9%;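 note: purified mutant Fbw7 with reduced substrate affinity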
GPR151 conf act: human GPR151 activation, confirmation screen; shares compounds with GPR151 activ; GPR151 PathHunter beta-arrestin cells, luminescence, 90 min; % of EA-reagent control over plate median; activation, % at 11.2 µM; 6,700 tested, under 10 active;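 active = mean percent activation across replicates above the confirmation screen cutoff of 4.91%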
GPR119 ag: activates human GPR119 in a GPR151 counter-screen; shares compounds with GPR151 activ; GPR119 PathHunter beta-arrestin cells, luminescence, 90 min; 0 = compound-well median, 100 = enzyme-acceptor control; activation, % at 11.2 µM; 0.3% of 6,700 active; AID 1508611;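 active = mean percent activation in the counterscreen above 29.09%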;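 note: counterscreen on off-target GPR119 to flag nonselective hits from the GPR151 activator screen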
* = called active by the depositor. Shown are actives, neighbours in structure and some others; about 3.5% of the full set was active somewhere.

For COc1ccc(CN2CCOc3ccc(C(C)(O)CN(C)C)cc3C2)c(OC)c1 (stereo not given) the results were MITF inh 10, TEAD-YAP block -8, GPR151 activ 2 and FBW7 activator 0.
CC(C(=O)NC1CCCCC1)N(Cc1cccs1)C(=O)c1snc(C(N)=O)c1N (stereo not given) was read as MITF inh 14, TEAD-YAP block -7, GPR151 activ -1 and FBW7 activator 0.
`CCn1cc(Br)c(C(=O)Nc2cccc(F)c2)n1` gave MITF inh 7, TEAD-YAP block -22, GPR151 activ -1 and FBW7 activator 0.
CCOC(=O)N1CCN(CC(O)COc2ccccc2Cl)CC1 (stereo not given) was read as MITF inh 18, TEAD-YAP block 8, GPR151 activ -1 and FBW7 activator 0.
COc1ccc(C2C(C(=O)OCC(C)C)=C(C)NC3=C2C(=O)CC(c2ccc(Cl)cc2)C3)cc1 (stereo not given) was read as MITF inh -13, TEAD-YAP block 6, GPR151 activ 5.5*, FBW7 activator 1, GPR151 conf act 1 and GPR119 ag 4.
For COc1ccc(C(c2c(C)[nH]c3ccccc23)N2CCOCC2)cc1 (stereo not given) the results were MITF inh -5, TEAD-YAP block -18, GPR151 activ 4 and FBW7 activator 0.
CCOC(=O)CN(c1cccc(C)c1)C1SC(=O)N(Cc2cccc(C(=O)O)c2)C1=O (stereo not given) was read as MITF inh 1, TEAD-YAP block -5, GPR151 activ 0 and FBW7 activator 1.
CSCCCNC(=O)Cn1nnnc1CN1CCCCCC1 was read as MITF inh 7, TEAD-YAP block 3, GPR151 activ 13*, FBW7 activator 0, GPR151 conf act 0 and GPR119 ag 3.
For O=C(C1CCN(Cc2ccccc2F)CC1)N1CCc2ccccc2C1 the results were MITF inh 49, TEAD-YAP block 6, GPR151 activ -1 and FBW7 activator 0.
Screening CCOc1ccccc1/C=C1\N=C(c2cccc(C)c2)OC1=O returned MITF inh 1, TEAD-YAP block -11, GPR151 activ 9.7*, FBW7 activator 0, GPR151 conf act -1 and GPR119 ag 0.
CCc1cccc(CC)c1NC(=O)CCCC(=O)O was read as MITF inh 9, TEAD-YAP block 3, GPR151 activ 6.6*, FBW7 activator 1, GPR151 conf act 0 and GPR119 ag 0.
Screening CC(=O)NC(=S)Nc1ccc(S(=O)(=O)N(C)Cc2ccccc2)cc1 returned MITF inh 11, TEAD-YAP block 12, GPR151 activ -1 and FBW7 activator 0.
`CC(=O)Nc1ccc(N2CCCCC2)c(C(=O)Nc2cccc(C)c2)c1` gave MITF inh 12, TEAD-YAP block 4, GPR151 activ -1 and FBW7 activator 0.
For C=C(C)c1cccc(C(C)(C)NC(=O)Nc2ccccc2F)c1 the results were MITF inh 15, TEAD-YAP block 18, GPR151 activ 9.5*, FBW7 activator 0, GPR151 conf act 0 and GPR119 ag -8.
Screening CCCc1nnc(SCc2ccc(Br)cc2)n1N returned MITF inh 0, TEAD-YAP block -8, GPR151 activ 8.4*, FBW7 activator 0, GPR151 conf act -1 and GPR119 ag 10.
COc1ccccc1-c1cc(C(=O)O)[nH]n1 was read as MITF inh 13, TEAD-YAP block 9, GPR151 activ 1 and FBW7 activator 0.
For CCOc1ccc(S(=O)(=O)N2CCN(CC(O)c3ccccc3)CC2)cc1 (stereo not given) the results were MITF inh -3, TEAD-YAP block -6, GPR151 activ -1 and FBW7 activator 0.
`O=[N+]([O-])c1ccc(C2N(c3ccccc3)CCN2c2ccccc2)s1` gave MITF inh 11, TEAD-YAP block 7, GPR151 activ 4.9*, FBW7 activator 0, GPR151 conf act -1 and GPR119 ag -2.
O=S(=O)(c1ccc(C2Nc3ccc(F)cc3C3C=CCC32)cc1)N1CCOCC1 (stereo not given) was read as MITF inh 4, TEAD-YAP block -4, GPR151 activ 1 and FBW7 activator 0.
`CC(=O)Nc1nnc(SCC(=O)Nc2cccc(Cl)c2C)s1` gave MITF inh -1, TEAD-YAP block 9, GPR151 activ 8.7*, FBW7 activator 0, GPR151 conf act -1 and GPR119 ag -10.
For COc1ccccc1OCCOCCn1cnc2ccccc2c1=O the results were MITF inh -3, TEAD-YAP block -14, GPR151 activ 14*, FBW7 activator 0, GPR151 conf act 0 and GPR119 ag 0.
`COc1ccc(C(=O)N/C(=C/c2ccccc2)C(=O)NC(C)C(=O)O)cc1` (stereo not given) gave MITF inh 11, TEAD-YAP block 3, GPR151 activ 8.7*, FBW7 activator 0, GPR151 conf act 1 and GPR119 ag 11.
Cn1c(=O)[nH]c(=O)c2c1nc(N1CCCC1)n2CC(O)c1ccccc1 (stereo not given) was read as MITF inh 8, TEAD-YAP block 10, GPR151 activ 0 and FBW7 activator 0.
Screening O=C(O)c1ccc(Br)c(S(=O)(=O)N2CCCCCC2)c1 returned MITF inh -8, TEAD-YAP block 0, GPR151 activ 0 and FBW7 activator 0.
`CC(C)(C)NC(=O)Cn1nc(C(=O)O)c2ccccc2c1=O` gave MITF inh -7, TEAD-YAP block -7, GPR151 activ 5.9*, FBW7 activator 0, GPR151 conf act -1 and GPR119 ag -12.
For COc1cccc(-c2cc(C(=O)Nn3cnnc3)c3ccccc3n2)c1 the results were MITF inh 0, TEAD-YAP block 11, GPR151 activ 5.1*, FBW7 activator 0, GPR151 conf act 0 and GPR119 ag 1.
Screening O=C(N/C(=C\c1cccc(Br)c1)C(=O)N1CC2CC(C1)c1cccc(=O)n1C2)c1ccccc1Cl (stereo not given) returned MITF inh 0, TEAD-YAP block 0, GPR151 activ 1 and FBW7 activator 0.
Screening COc1ccc(CN2CCN(Cc3cccs3)C(CCO)C2)c(O)c1 (stereo not given) returned MITF inh -5, TEAD-YAP block -14, GPR151 activ 5.1*, FBW7 activator 0, GPR151 conf act 0 and GPR119 ag -8.
For CCCNC(=O)c1ccc2c(c1)nc(C)n2-c1ccc(Br)cc1 the results were MITF inh -2, TEAD-YAP block 6, GPR151 activ -1 and FBW7 activator 0.
For O=C(N[C@@H](Cc1ccccc1)C(=O)O)c1ccc(Cl)cc1Cl the results were MITF inh 11, TEAD-YAP block 1, GPR151 activ 5.0*, FBW7 activator 0, GPR151 conf act 0 and GPR119 ag 2.
`Cn1c(=O)c2c(nc(SCc3ccccn3)n2C)n(C)c1=O` gave MITF inh 13, TEAD-YAP block 13, GPR151 activ 0 and FBW7 activator 0.
